# Sm TGR inh: qHTS Assay for the Inhibitors of Schistosoma Mansoni Peroxiredoxins; purified TGR, DTNB reduction, TNB absorbance 405 nm; hit rate 3% among 360,000; Potency, µM (highest dose often 114 µM), for the others: at the top dose activity change, negative = inhibition, actives largely listed as inhibitors; Schistosoma mansoni thioredoxin glutathione reductase (TGR), Q962Y6; further: potency means the concentration at half of the fitted maximal effect; nearly all actives have a fitted effect of over 60% in size
#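 TGR 20 nM + NADPH 100 uM (dispensed conc.), cpd preinc 15 min RT; start with NADPH (500 uM addition) then DTNB (15 mM addition). Kinetic TNB absorbance, 405 nm filter. Four-parameter Hill fit across titration.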
# Pf growth 48h: Primary qHTS for delayed death inhibitors of the malarial parasite plastid, 48 hour incubation | P. falciparum luciferase growth in erythrocytes, 48 h | Potency, µM (top dose mostly 28.7 µM), for inactives: at the highest dose activity change, negative = inhibition, most hits filed as inhibitors | hit rate 5.9% among 310,000; further: potency means the concentration at half of the fitted maximal effect
#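 Firefly luciferase activity from engineered P. falciparum reports growth; inhibitors lower the luminescent signal. Cultures contained 2% hematocrit erythrocytes at 0.1% final parasitemia.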
# Pf growth 96h: Primary qHTS for delayed death inhibitors of the malarial parasite plastid, 96 hour incubation | hit rate 6.9% among 320,000 | P. falciparum luciferase reporter growth, 96 h | AID 504834, 2011 | Potency, µM (doses to about 28.7 µM), inactives show at the highest dose activity change, negative = inhibition, actives largely listed as inhibitors; further: potency means the concentration at half of the fitted maximal effect
#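 P. falciparum expressing integrated firefly luciferase, in erythrocytes at 2% hematocrit, 0.05% parasitemia, incubated with compounds 96 h at 37 C, 5% CO2. Growth inhibition read as loss of luminescence; two-generation exposure targets delayed-death apicoplast inhibitors.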
# Giardia FBPA inh: qHTS Assay for Inhibitors of Fructose-1,6-bisphosphate Aldolase from Giardia Lamblia; A8B2U2; purified Giardia FBPA; Potency, µM (titrated, usually from 59.6 µM), inactives show top-dose activity, negative = inhibition, hits mostly inhibitors; hit rate 0.71% among 290,000; further: potency means the concentration at half of the fitted maximal effect; nearly all actives have a fitted effect of over 55% in size
# Target sequence (A8B2U2 whole entry, looked up): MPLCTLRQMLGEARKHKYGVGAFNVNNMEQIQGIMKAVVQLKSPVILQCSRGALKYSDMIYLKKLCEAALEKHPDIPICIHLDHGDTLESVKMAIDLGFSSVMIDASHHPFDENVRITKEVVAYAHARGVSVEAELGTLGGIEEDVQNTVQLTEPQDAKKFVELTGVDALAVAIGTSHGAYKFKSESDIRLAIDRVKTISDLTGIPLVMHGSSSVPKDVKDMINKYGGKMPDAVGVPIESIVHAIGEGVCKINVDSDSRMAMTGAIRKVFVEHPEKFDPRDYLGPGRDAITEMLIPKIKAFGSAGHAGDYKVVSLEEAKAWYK
#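 40 nM FBPA preincubated 10 min at RT with compound (up to 57.5 uM final), then substrate plus GAPDH/TPI/NAD/arsenate coupling and diaphorase/resazurin added. Fluorescence read after 20 min at RT, 525/598 nm.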
# HCMV inh: qHTS Assay for inhibitors of the human cytomegalovirus (HCMV) | activity change, negative = inhibition, % at 57.5 µM | HFF cells, HCMV-luciferase reporter, 72 h; stronger effect = lower value | hit rate 4.5% among 410,000; in the data active means activity change below about -60%; inconclusive means no clear call, values can overlap the other calls; inactive means above about -39%
#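 Cell-based, HFFs, 1000 cells/well, 16 h 37C; cpds in DMSO + HCMV-luc, MOI 1 PFU/cell; 72 h 37C; OneGlo luminescence after 5 min RT; norm. to buffer vs Salinomycin 10uM.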
# Active calls of the source: *; u = inconclusive; x = not tested or not shown; [ ] = another dose, or the depositor's remark. This is a sample that favours compounds with a hit; in the whole collection about 14% have one here. Unless noted, the call rests on the fitted dose curve; in most records, active means well fitted curve in the direction sought with a large enough effect; inconclusive means small, poorly fitted or top-dose-only effect, or another doubt; inactive means no such curve, though single readings can be large; an effect the other way counts as inactive or inconclusive. On the % scale 0 is the no-effect control and ±100 the full control effect.
SMILES,Sm TGR inh,Pf growth 48h,Pf growth 96h,Giardia FBPA inh,HCMV inh
Nc1ccc(-c2nc(-c3ccccc3)nc3ccccc23)cc1,-1%,19%,-15%,-8%,-19
CCc1noc(C)c1C(=O)Nc1nc(-c2ccc(F)cc2)c(C)s1,-20%,-22%,u,x,u
Cc1cccc2cc(C#N)c(NCc3ccccc3)nc12,0%,u,9%,18µM*,26
C/C(=C\c1ccccc1F)C(=O)c1c(C)cc(C)[nH]c1=O,8%,-7%,u,7%,-19
COC(=O)c1[nH]c2ccccc2c1CN1CCOCC1,-2%,-9%,18%,-4%,28
c1ccc2c(Nc3ccc4c(c3)OCCO4)c3c(nc2c1)CCC3,x,u,11%,-6%,-79*
Cc1ccc(NC(=O)Cn2nc(-c3ccccc3)nc(Cc3ccccc3)c2=O)cc1,-7%,x,x,x,u
Cc1ccc(CNC(=O)c2ccc([N+](=O)[O-])o2)cc1,35µM*,u,8.3µM*,-16%,-38
Cc1ccc(C(=O)NCc2ccco2)cc1[N+](=O)[O-],-22%,-1%,29%,1%,16
COc1cccc(-n2c(SCC(=O)N3CCc4ccccc43)nc3c([nH]c4ccccc43)c2=O)c1,-2%,x,x,x,28
O=C(Nc1ccccn1)c1cccc(S(=O)(=O)N2CCc3ccccc3C2)c1,-10%,35%,0%,x,-13
Cc1ccccc1NC(=O)C1CCCN(c2ncnc3onc(-c4ccc(F)cc4)c23)C1 (centres undefined),-5%,9.3µM*,20%,6%,14
COc1ccc(C(=O)OC(C(=O)c2ccc(C)cc2)c2ccccc2)cc1 (centres undefined),39%,u,7%,2%,35
Nc1cc2c3c(cccc3c1)C(=O)N(CCN1CCCC1)C2=O,-17%,12µM*,5.9µM*,-15%,-96*
Cc1cccc(-n2cnc(C(=O)N3CCN(C)CC3)c2)n1,x,27%,42%,0%,-15
O=C(COc1ccccc1)NC(=S)Nc1cccc([N+](=O)[O-])c1,-5%,5%,1.7µM*,-1%,-23
COc1ccc(/C=C2\SC(N3CCc4ccccc4C3)=NC2=O)cc1OC,3%,8%,0%,2%,16
COC(=O)C1=C(O)C(C(=O)OC)C(c2ccc(C)cc2)C(C#N)(C#N)C1c1ccc(C)cc1 (centres undefined),0%,u,u,-2%,-96*
CCCOc1ccc(-c2nc(C#N)c(N3CCC(C(N)=O)CC3)o2)cc1,0%,-2%,10µM*,3%,0
CCCCCCN(C(=O)CCCCCN1C(=O)NC(c2ccc(-c3ccccc3)cc2)C(C(=O)OCc2ccccc2)=C1C)C(C(=O)NCCCC)c1ccc(O)cc1 (centres undefined),-13%,u,2.1µM*,0%,x
OCC1(Cc2cccc(C(F)(F)F)c2)CCN(Cc2cc3ccccc3o2)CC1,45%,u,-21%,-4%,-32
Cc1cc(Nc2cccc(Cl)c2)nc2ccc(NC(=O)Cc3ccc(Cl)cc3)cc12,8%,x,x,x,-104*
O=C1CC/C=C\C[C@@H](CC(=O)N(CCO)Cc2ccccc2)C(=O)N2CCC[C@H]2CO1,x,x,x,x,-14
CC(C)OC(=O)CSc1nc(N)c(C#N)c(-c2ccco2)c1C#N,40µM*,u,u,u,10
CCOc1ccc(N(C(=O)/C=C/C(=O)Nc2cc(C)on2)C(C(=O)NC2CCCC2)c2ccccc2C)cc1 (centres undefined),-8%,u,u,-1%,-93*
SMILES,Sm TGR inh,Pf growth 48h,Pf growth 96h,Giardia FBPA inh,HCMV inh
Cc1ccccc1C(=O)N1[C@@H](C(C)C)COc2cc(Br)ccc2S1(=O)=O,x,x,x,x,-10
COc1ccccc1NS(=O)(=O)c1cccc(C(=O)N/N=C(\C)c2ccc(-n3ccnc3)cc2)c1,-9%,x,13µM*,-6%,31
O=C(Nc1ccccn1)C1CCCN1S(=O)(=O)c1ccc(Cl)cc1 (centres undefined),-24%,-14%,u,x,6
CCOc1ccc(/C=N/NC(=O)c2cc(-c3ccco3)nc3ccccc23)cc1,2%,-17%,5%,2%,127
O=C(c1ccc(OC2CCN(CCc3ccccc3)CC2)cc1)N1CCCC1,-3%,-21%,u,x,-63*
C/C(=N\NC(=O)CCCOc1ccc(Cl)cc1C)c1ccc(C)o1,9%,-6%,u,1%,56
CCCSc1ccc([C@@H]2[C@H]3C(=O)N(CC)C(=O)[C@H]3[C@]3(C(=O)OC)CCCCN23)cc1,u,13µM*,7.4µM*,x,-7
CCc1nc2ccc(C(=O)NCCCN(C)C)cn2c1N(CC)CCOC,x,x,x,x,0
CCOc1cccc2sc(=NC(=O)CCS(=O)(=O)c3ccc(F)cc3)n(C)c12,-11%,u,-13%,x,u
CCCCOC(=O)Nc1cc(Cl)ccc1C,14%,10%,x,-3%,-81*
CN(C)c1ccc(C(=C2C=CC(=[N+](C)C)C=C2)c2c(O)c(S(=O)(=O)[O-])cc3cc(S(=O)(=O)O)ccc23)cc1,x,u,6µM*,x,x
O=S(=O)(c1cccc(-c2csc(-c3cccnc3)n2)c1)N1CCCCC1,-6%,9.3µM*,55%,7%,-69*
COCCNC(=S)N1CCc2cc(OC)c(OC)cc2C1c1cccs1 (centres undefined),-14%,2.9µM*,5.9µM*,2%,24
O=c1cc(CO)occ1O,x,-2%,-4%,-12%,x
Brc1ccc(Cn2c(-c3ccc(Br)o3)nc3ccccc32)o1,22µM*,u,u,-28%,27
CC1CCC(NC(=O)CN(C)S(=O)(=O)c2ccc3c(c2)CCC(=O)N3)CC1 (centres undefined),-9%,-15%,1.5µM*,x,-17
O=C(CCN1C(=O)/C(=C/c2ccccc2)SC1=S)N1CCCCCC1,-4%,-28%,22%,0%,-97*
C[C@H](CO)N1C[C@H](C)[C@@H](CN(C)S(C)(=O)=O)Oc2ccc(NC(=O)CCC(F)(F)F)cc2C1=O,x,x,x,x,18
O=c1c2cc(NC(=S)NCCCN3CCC(Cc4ccccc4)CC3)ccc2nc2n1CCCCC2,u,u,u,2%,-96*
C=CCN1C(=O)C2(NC(=O)c3ccccc3N2)c2ccccc21 (centres undefined),9%,5%,-16%,2%,-26
Cc1ccc(O)c(CNCCNCc2cc(C)ccc2O)c1,-4%,7.4µM*,2.6µM*,x,-67*

# Screening results (PubChem)
